One test has as its target Albumin (Bos taurus) (UniProt P02769). Briefly: compounds binding labelled BSA control protein – biochemical, small-molecule microarray, Alexa647 label, 635/667 nm fluorescence, artefact control for SMM control protein annotation, profiling panel (AID 1118).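 Note: score merges 667 nm emission intensity and signal-to-noise per printed compound spot.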 The conditions noted are these: BSA-A647 binding, fluorescence 635 nm, higher = more signal.
Test [1] is described as follows: probe aXIP binding to arrayed compounds – biochemical, NeuroSMM set, 635/667 nm fluorescence, primary screen (AID 1119).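 Note: probe is the protein aXip251-270 applied at 1 µg/mL to compound-printed slides; binding of probe to printed compounds measured as 667 nm fluorescence plus signal to noise.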 The conditions noted are these: small-molecule microarray, higher = more signal, called active from +8 up or from −8 down.
The nature of test [2]: probe aNOTCH3 binding on compound microarray – biochemical, small-molecule microarray, 635/667 nm fluorescence, primary screen (AID 1120).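 Note: probe is a biotin-tagged antibody raised against NOTCH3 rather than NOTCH3 protein; score merges spot fluorescence near 667 nm with spot signal to noise.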 The conditions noted are these: higher = more signal.
The nature of test [3]: probe aNOTCH2 binding on compound microarray – biochemical, small-molecule microarray, 635/667 nm fluorescence, primary screen (AID 1121).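 Note: score merges feature fluorescence read at 667 nm with its signal to noise.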 The conditions noted are these: higher = more signal.
The target in test [4] is Carbonic anhydrase 2 (Homo sapiens) (UniProt P00918). Briefly: compounds binding carbonic anhydrase 2 – biochemical, small-molecule microarray, Alexa647-labelled CAII, profiling panel (AID 1122). The conditions noted are these: CAII-A647 binding fluorescence, higher = more signal.
Test [5] in a line: COS7 lysate on small-molecule microarray, probe aHis, 635 nm (AID 1123).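 Note: z-score combines 667nm fluorescence intensity with signal-to-noise per printed compound spot.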 The conditions noted are these: COS7 cell lysate, fluorescence, higher = more signal.
The nature of test [6]: probe aLAP1 signal on lysate-treated microarray – cell lysate, small-molecule microarray, COS7 lysate, primary screen (AID 1124).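 Note: lysate comes from COS7 cells expressing LAP1 and is applied at 0.3 µg/mL; score merges spot fluorescence near 667 nm with signal-to-noise over triplicate slides.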 The conditions noted are these: probe aLAP1, fluorescence, higher = more signal.
In the next test the test system is Sam68 (KHDRBS1). In words: compounds binding KHDRBS1 protein – biochemical, small-molecule microarray, 635 nm fluorescence, primary screen (AID 1125).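 Note: score merges 667 nm channel intensity with signal to noise over triplicate slides.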 The conditions noted are these: higher = more signal.
The subject of test [7] is Chordin-like protein 2 (CHRDL2). In words: compounds binding chordin-like 2 – biochemical, small-molecule microarray, 635 nm fluorescence, primary screen (AID 1126).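 Note: printed compound slides probed with Chrdl2 protein at 4 µg/mL for 1 h at 4 C; score merges 667 nm emission intensity with signal to noise over three replicate slides.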 The conditions noted are these: fluorescence 635 nm, higher = more signal.
The target in test [8] is Concanavalin-A (Canavalia ensiformis) (UniProt P02866). In words: compounds binding concanavalin A lectin – biochemical, small-molecule microarray, Alexa647 label, 635 nm, artefact control for SMM control protein annotation, primary screen (AID 1127).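 Note: z combines 667 nm emission intensity with signal-to-noise across three replicate slides.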 The conditions noted are these: ConA-A647 binding fluorescence, higher = more signal.
Chain of Concanavalin-A (Canavalia ensiformis) (P02866 whole entry, looked up): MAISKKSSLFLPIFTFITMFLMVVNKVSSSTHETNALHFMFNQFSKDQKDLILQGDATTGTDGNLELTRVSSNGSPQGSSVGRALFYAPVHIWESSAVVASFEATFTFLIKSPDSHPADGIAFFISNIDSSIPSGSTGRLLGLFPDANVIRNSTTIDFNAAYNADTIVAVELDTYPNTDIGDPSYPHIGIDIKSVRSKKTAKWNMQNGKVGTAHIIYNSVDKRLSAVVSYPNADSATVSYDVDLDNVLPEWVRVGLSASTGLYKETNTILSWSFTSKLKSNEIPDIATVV

Active and inactive are the calls of the source.

Chain of Albumin (Bos taurus) (P02769 whole entry, looked up): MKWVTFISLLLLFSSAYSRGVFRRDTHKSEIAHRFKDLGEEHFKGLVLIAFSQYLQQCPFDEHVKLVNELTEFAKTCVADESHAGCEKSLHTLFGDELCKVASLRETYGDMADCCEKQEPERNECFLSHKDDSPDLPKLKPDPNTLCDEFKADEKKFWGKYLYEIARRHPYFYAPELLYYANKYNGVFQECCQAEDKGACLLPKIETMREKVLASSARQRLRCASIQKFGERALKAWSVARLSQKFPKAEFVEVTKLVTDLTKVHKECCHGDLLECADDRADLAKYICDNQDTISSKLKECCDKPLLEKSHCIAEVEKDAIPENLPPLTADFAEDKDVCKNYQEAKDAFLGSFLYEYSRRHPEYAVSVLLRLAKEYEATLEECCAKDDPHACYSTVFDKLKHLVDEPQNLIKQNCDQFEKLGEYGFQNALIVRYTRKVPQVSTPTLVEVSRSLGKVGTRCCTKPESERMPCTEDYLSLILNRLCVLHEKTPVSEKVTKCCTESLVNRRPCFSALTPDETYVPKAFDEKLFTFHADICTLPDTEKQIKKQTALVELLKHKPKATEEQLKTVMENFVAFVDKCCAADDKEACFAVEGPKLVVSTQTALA

Turning to `COc1ccc([Si](C)(C)[C@H]2[C@H](CCn3cc([C@H](O)c4ccccc4)nn3)O[C@@]3(C(=O)N(C)c4c(Br)cc(C)cc43)[C@@H]2C)cc1`, the composite z-score is -0.628 in the test with Albumin (Bos taurus); -0.259 in test [2]; -0.103 in test [3]; -0.149 in test [4]; -0.215 in test [5]; -0.112 in test [6]. Besides, the composite z-score in the test on Sam68 (KHDRBS1) came to 0.0516; in test [7], 0.182; in test [8], 0.005. The composite Z-score in test [1] was 1.94 (inactive).

For `C=CC(CO)NC(=O)OCC1c2ccccc2-c2ccccc21` (stereo not given), the composite z-score with Albumin (Bos taurus) is -0.335; in test [2], 0.0242; in test [3] it was -0.108; in test [4], -0.192; in test [5], 0.121; in test [6] it was -0.0184. Moreover, the composite z-score is 0.0668 with Sam68 (KHDRBS1), 0.566 in test [7] and 0.47 in [8]. In [1], the composite Z-score was 0.314 (inactive).

For the compound `CCN(CC)c1ccc(N2CC=CC34O[C@@H]5C=CCOC(=O)[C@@H]5[C@H]3C(=O)N(CCCO)[C@@H]4C2=O)cc1` (stereo not given in full), the composite z-score with Albumin (Bos taurus) was -0.997; in test [2], -0.0971; in test [3], -0.14; in [4], 0.862; in test [5], 1.4; in test [6], -0.39. Moreover, the composite z-score in the test on Sam68 (KHDRBS1) is 0.425; in [7], -0.773; in [8], -1.74. Moreover, the composite Z-score in test [1] is 0.547 (inactive).

Turning to `C=CCOC(=O)[C@H]1[C@@H]2C(=O)O[C@@H](c3ccccc3)[C@@H](c3ccccc3)N2[C@@H](c2ccc(OCCOC(=O)[C@@H]3C[C@@H]4C(=O)N[C@@H](Cc5ccccc5)C(=O)N4[C@@H]3c3ccc(O)cc3)cc2)[C@]12C(=O)Nc1ccccc12`, the composite z-score in the test with Albumin (Bos taurus) is 0.527; in [2], 0.0382; in test [3], -0.181; in test [4], 0.67; in test [5], 1.74; in test [6], 0.509. Besides, the figures for the composite z-score (in the test on Sam68 (KHDRBS1); in [7]; in test [8]) were 1.3, 1.11 and 1.16, respectively. The composite Z-score in [1] is 0.129 (inactive).

`Cc1ccc(S(=O)(=O)N2[C@@H](c3ccccc3)C(C(=O)O)=CC[C@H]2c2ccc(C#N)cc2)cc1`: the composite z-score was 1.04 in the test with Albumin (Bos taurus); -0.0647 in [2]; 0.0167 in [3]; 0.802 in test [4]; 3.18 in test [5]; 1.04 in test [6]. Further, the values for the composite z-score (with Sam68 (KHDRBS1); in test [7]; in test [8]) were 1.21, -0.425 and 0.805, respectively. For the same compound, in test [1], the composite Z-score was 0.661 (inactive).

`O=C1N(CCS(=O)(=O)c2ccccc2)c2ccccc2[C@@H]2OC(c3ccc(OCCCO)cc3)=N[C@]12CCS(=O)(=O)c1ccccc1`: the composite z-score with Albumin (Bos taurus) is 0.929; in test [2] it was 0.0496; in test [3] it was 0.0684; in test [4], 0.503; in test [5] it was 2.8; in test [6], 1.21. Also, the composite z-score amounted to 1.29 with Sam68 (KHDRBS1), 1.1 in [7] and 1.15 in [8]. For the same compound, the composite Z-score in test [1] is 0.759 (inactive).

Regarding `CCCCN1CC=CC23O[C@@H]4/C=C\CCC(C)OC(=O)C4[C@H]2C(=O)N(C(C)CO)[C@@H]3C1=O` (stereo not given in full), the composite z-score with Albumin (Bos taurus) is -1.58; in [2], -0.0498; in test [3] it was -0.0907; in test [4], 0.822; in test [5], -0.986; in [6], 0.103. Further, the composite z-score is -0.879 with Sam68 (KHDRBS1), -0.0668 in test [7] and -0.59 in test [8]. Also, in [1], the composite Z-score is 0.319 (inactive).

Consider `COc1ccc([Si](C)(C)[C@H]2[C@H](CCn3cc([C@H](O)c4ccccc4)nn3)O[C@@]3(C(=O)N(c4ccccc4)c4ccccc43)[C@@H]2C)cc1`, for which the composite z-score with Albumin (Bos taurus) is 0.121; in test [2], -0.0879; in test [3] it was -0.156; in [4], -0.102; in test [5], -0.337; in test [6], -0.075. Moreover, the values for the composite z-score (with Sam68 (KHDRBS1); in test [7]; in test [8]) were 0.0941, -0.201 and 0.173, respectively. Further, the composite Z-score in test [1] is -0.112 (inactive).

Consider `C=CC[C@]1(C(=O)OC)N=C(c2ccc(OCCCO)cc2)O[C@H]1c1ccccc1N=[N+]=[N-]`, for which the composite z-score with Albumin (Bos taurus) is -0.899; in test [2] it was 0.734; in test [3] it was 0.26; in [4] it was 0.429; in test [5], 2.87; in test [6], 0.198. The values for the composite z-score (in the test with Sam68 (KHDRBS1); in [7]; in [8]) were 1.3, 1.14 and 1.09, respectively. Further, the composite Z-score in [1] was 0.0557 (inactive).

For the compound `C[C@H]1NC(=O)C([C@@H](C)OCc2ccccc2)NC(=O)[C@@]23C(=O)N[C@@H](Cc4ccccc4)C2[C@H](C)[C@@]2(C)O[C@H]2C3/C=C/C/C=C\CNC1=O` (stereo not given in full), the composite z-score in the test with Albumin (Bos taurus) was -0.224; in [2] it was -0.136; in [3], -0.177; in test [4], 0.661; in test [5], 0.234; in test [6], -0.0311. The composite z-score with Sam68 (KHDRBS1) was -0.204; in [7] it was 0.601; in [8] it was -0.401. Also, the composite Z-score in test [1] was -0.211 (inactive).

Take `C=C(CC1([C@@H](NP(=O)(c2ccccc2)c2ccccc2)[C@H]2C[C@@H]2CCN(C(=O)OCC)S(=O)(=O)c2ccc(C)cc2)CC1)c1ccccc1`: the composite z-score with Albumin (Bos taurus) worked out at 0.963; in test [2], 0.6; in test [3] it was 0.354; in [4], 0.355; in [5] it was 2.65; in [6], 0.319. Also, the values for the composite z-score (with Sam68 (KHDRBS1); in test [7]; in test [8]) were 0.981, -0.845 and 0.74, respectively. Further, the composite Z-score in test [1] was 0.39 (inactive).

With `CN(C)CCCNC(=O)[C@@H]1c2ccccc2C(=O)N(C2Cc3ccccc3C2)[C@H]1c1ccc(CO)cc1`, the composite z-score with Albumin (Bos taurus) was 0.274; in test [2], -0.45; in test [3], 0.197; in test [4] it was 0.505; in [5], 0.132; in test [6], 0.682. For the same compound, the figures for the composite z-score (in the test on Sam68 (KHDRBS1); in [7]; in [8]) were 1.3, -0.0701 and 0.491, respectively. Also, in test [1], the composite Z-score is 0.0516 (inactive).

Turning to `CN1C(=O)[C@]2(CCC(=O)OC(C)(C)C)N=C(c3ccc(OCCCO)cc3)O[C@@H]2c2ccccc21`, the composite z-score with Albumin (Bos taurus) was 0.272; in test [2] it was -0.117; in test [3] it was -0.12; in [4] it was 0.709; in test [5] it was 2.69; in test [6], -0.313. Also, the composite z-score in the test on Sam68 (KHDRBS1) was found to be 1.28; in test [7], 0.149; in [8] it was 1.12. For the same compound, the composite Z-score in test [1] is 0.0786 (inactive).
